We go through 92 compounds from PubChem BioAssay AID1032 (The Scripps Research Institute Molecular Screening Center, 2008).

Out of some 200,000 compounds screened, about 670 (0.34%) were called active. What follows is part of a selection rich in actives, with near analogues and random picks from the rest. Values without a mark were called inactive. Rule as the data show it: active = activation above about 22%; inactive = the rest.

For the assay, the target named is Peroxisome proliferator-activated receptor gamma (Homo sapiens) (UniProt P37231). The assay is described as follows: compounds enhancing SRC-2 coactivator binding to PPARgamma – biochemical, HTS, primary screen (AID 1032).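 Also: 0% = vehicle and 100% = reference agonist.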 Particulars: PPARgamma LBD-SRC-2 recruitment, at 8 µM, stronger effect = higher value.
Sequence of Peroxisome proliferator-activated receptor gamma (Homo sapiens) (P37231 whole entry, looked up, the tested form may be a part): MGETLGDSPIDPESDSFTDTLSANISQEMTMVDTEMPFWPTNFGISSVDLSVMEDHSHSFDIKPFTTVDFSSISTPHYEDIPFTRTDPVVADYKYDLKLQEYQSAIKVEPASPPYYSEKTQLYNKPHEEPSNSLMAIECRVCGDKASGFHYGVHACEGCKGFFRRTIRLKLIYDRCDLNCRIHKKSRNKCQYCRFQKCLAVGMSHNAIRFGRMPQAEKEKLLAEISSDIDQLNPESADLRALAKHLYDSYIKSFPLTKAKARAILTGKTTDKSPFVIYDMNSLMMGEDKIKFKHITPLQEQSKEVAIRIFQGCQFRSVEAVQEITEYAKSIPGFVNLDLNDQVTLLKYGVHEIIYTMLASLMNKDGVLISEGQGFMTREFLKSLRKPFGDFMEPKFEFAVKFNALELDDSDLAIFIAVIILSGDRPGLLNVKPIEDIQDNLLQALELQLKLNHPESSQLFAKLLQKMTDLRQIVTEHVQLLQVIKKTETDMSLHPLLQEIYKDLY
Regarding `CCN(CC)CCCNC(=O)c1cc(-c2cccc(Cl)c2)on1`, the activation was 0.37%. Consider `O=C(CNC(=O)COc1ccccc1)NCCc1ccccn1`, for which the activation is -3%. `O=C(CN(C(=O)c1csnn1)c1cccc(F)c1)NCc1ccc(F)cc1`: the activation was -2.69%. Take `COc1ccc(NC(=S)NC2CCS(=O)(=O)C2)cc1` (configuration not stated): the activation is 6.88%. In the case of `CC(=O)NC1C(OCc2ccccc2)OC(COC(C)=O)C(OC(C)=O)C1OC(C)=O` (configuration not stated), the activation is 4.63%.

Take `NS(=O)(=O)c1ccc(CCNC(=S)Nc2ccc(S(N)(=O)=O)cc2)cc1`: the activation is 4.85%. In the case of `N#Cc1ccc(-c2ccc(Cl)cc2)nc1Oc1ccc(F)cc1`, the activation was 322% (active). As for `OCC1(CCc2ccccc2)CCN(Cc2ccc3nsnc3c2)CC1`, the activation is 39.5% (active). For `O=C(NC(=S)Nc1cc(C(F)(F)F)ccc1N1CCOCC1)c1ccc(-c2cccc(Cl)c2)o1`, the activation is 2.85%. With `CCC(c1nnnn1C1CCCC1)N(Cc1cccs1)Cc1cc2cccc(C)c2[nH]c1=O` (configuration not stated), the activation is 7.3%. With `COc1ccc(OC)c(C(=O)CSc2nnc(-c3cccs3)o2)c1` the figure was 10.1%.

Consider `S=c1[nH]cc(-c2ccc(Cl)cc2)n1-c1ccccc1`, for which the activation is 0.94%. Regarding `CNC(=O)c1ccsc1NC(=O)c1ccc(S(=O)(=O)N2CCOCC2)cc1`, the activation is 14.3%. Take `O=C(Oc1cccc(O)c1)C1CCCCC1`: the activation is 1.13%.

In the case of `COC(=O)Cn1cc(C(=O)c2cccs2)c2ccccc21`, the activation is 25.2% (active). On to `COc1ccc(CC(NC(C)=O)C(=O)NC2CCN(C(=O)c3ccc(OC)c(OC)c3)CC2)cc1OC` (configuration not stated), for which the activation is -1.68%.

Consider `NC(=NC(=O)c1ccccc1)N1CCOCC1`, for which the activation was 11.2%.

As to `Cn1c(N)cc(-c2ccc(F)cc2)c(C#N)c1=O`, the activation is 1.85%.

As to `Cc1cc(C)c2c(c1)cc(C)c1nnc(SCC(=O)Nc3cc(C)on3)n12`, the activation is 26.5% (active). As for `CC(=O)N/N=C(\C)c1ccc(Br)cc1Br`, the activation was -4.44%. Next, `Cc1cccc(OCc2ccc(C(=O)Nc3ccc(F)cc3)cc2)c1`: -0.72%. With `Cc1c(-c2ccccc2)nc(N)c(C#N)c1-c1cccs1` the figure was 6.63%. On to `N#Cc1ccc(-c2ccc(F)cc2)nc1Sc1ccccc1`, for which the activation is 3.38%.

As to `O=C(CSc1ccsc1[N+](=O)[O-])N1CCCCC1`, the activation is 22% (active). Take `CC(=O)n1c(C=Nc2ccccc2)c(O)c2ccccc21`: the activation is 18.1%. `COc1ccc(/C(O)=C2\C(=O)C(=O)N(Cc3ccco3)C2c2ccc(OC)cc2OC)cc1` (configuration not stated): the activation is 3.94%.

Consider `CCn1c(SCc2cc(=O)n3ccsc3n2)nc2ccccc21`, for which the activation was 2.48%. For `CCN(/N=C/c1ccccc1)c1cc(=O)n(C)c(=O)[nH]1`, the activation is -3.6%. Take `CN(C)c1nccc(NCc2ccccc2)c1C#N`: the activation is 9.56%. In the case of `O=C(CSc1c2c(nc3ccc(Cl)cc13)CCCC2)NCc1ccco1`, the activation was 30.9% (active). `Cc1ccc(S(=O)(=O)NC(C(=O)N2CCOCCOCCOCCOCC2)c2ccccc2)cc1` (configuration not stated): the activation is 6.3%.

For the compound `Cc1cccc(C(=O)OCC(=O)NCC(C)C)c1O`, the activation was 1.94%. For the compound `CN(C)c1ccc(N/C=C/C(=O)C(F)(F)F)cc1`, the activation was 39.6% (active). With `c1ccc(COc2nsnc2N2CCOCC2)cc1` the figure was 7.85%; with `Cc1ccc(NC(=O)c2ccc(Oc3ncccn3)cc2)cc1`, 3.49%. With `Cc1ccccc1Cn1nc(C)c(NC(=O)C(F)(F)F)c1C`, the activation was -0.15%.

For the compound `CN(C)S(=O)(=O)c1cccc(NC(=S)NCc2ccc3c(c2)OCO3)c1`, the activation was 4.42%. In the case of `COc1cc2c(cc1OC)CC1(CCCCC1)N=C2`, the activation is 0.25%.

As to `Cc1ccc(NC(=O)CCOc2ccccc2)cc1S(=O)(=O)Nc1ccccc1Cl`, the activation was 3.41%.

In the case of `COCCN(C(=O)CCC(=O)Nc1nccs1)C(C(=O)NC(C)(C)C)c1ccc(Cl)cc1` (configuration not stated), the activation was 5.4%.

For `COC(=O)CSc1nccc(-c2cccs2)n1`, the activation was 0.01%. With `Cc1ccc(-c2nc(C)sc2CC(=O)OCC(=O)Nc2c(F)cccc2F)cc1`, the activation is 5.36%. Turning to `COc1cc2c(cc1O)C(SC)=NC(C)(C)C2`, the activation was 1.5%. On to `Cc1ccc(CNC(=O)CC2Sc3ccccc3NC2=O)cc1` (configuration not stated), for which the activation was 0.66%.

`Cc1n[nH]c(=O)nc1N/N=C/c1cccs1`: the activation was 3.35%. On to `CCn1c(=O)cc(SCC(=O)NCc2ccc3c(c2)OCO3)c2ccccc21`, for which the activation was 36% (active). Take `CC(C(=O)N1CCOCC1)N1c2cccc3cccc(c23)S1(=O)=O` (configuration not stated): the activation is 28.1% (active).

On to `c1ccc2sc(NN=C3CCCC3)nc2c1`, for which the activation was -0.8%. As to `O=C(CS(=O)(=O)c1ccccc1)Nc1ccc(S(=O)(=O)Nc2ccccn2)cc1`, the activation is -6.08%. In the case of `CCOC(=O)C1CCN(C(=O)CSc2cc(=O)n(C)c3ccccc23)CC1`, the activation is 56.4% (active).

Regarding `COc1cccc(NC(=O)C(Sc2nc3ccccc3c(=O)n2CC(C)C)c2ccccc2)c1` (configuration not stated), the activation is 1.13%. For `CCOC(=O)N1CCN(C(=O)CSc2nc(C)nc3c2c(=O)n(C)c(=O)n3C)CC1`, the activation was -8.15%. Turning to `Cc1cc(NC(=O)CSc2nnc(Nc3ccccc3F)s2)no1`, the activation was 0.38%. As to `O=C(/C=C/Nc1ccccc1OC(F)(F)F)C(F)(F)F`, the activation was 1.89%.

On to `Cc1ccc(NC(=O)c2ccc(S(=O)(=O)NCC3CCCO3)cc2)cc1C` (configuration not stated), for which the activation is -6.15%. As for `O=C(CSc1cccc2cccnc12)N/N=C/c1cccnc1`, the activation is 27.4% (active). For the compound `Fc1ccc(COc2cccc(-c3n[nH]c(=S)o3)c2)cc1`, the activation was 44.9% (active). With `Cc1ccc2nc(-c3cccc(Br)c3)cc(C(=O)Nn3cnnc3)c2c1` the figure was -0.43%; with `CCN(CC)CCCNC(=O)CCc1ccccc1`, 9.5%. With `COc1ccc(N(CC(=O)NC2CCCC2)C(=O)CS(=O)CC(=O)Nc2ccc3c(c2)OCO3)cc1` (configuration not stated), the activation is -7.54%.

Consider `COC(=O)c1[nH]c2ccc(Br)cc2c1NC(=O)Oc1ccccc1`, for which the activation is 30% (active). Next, `Cc1ccc(S(=O)(=O)c2ccc(Cl)cc2)cc1S(=O)(=O)NC(C(=O)O)C(C)C` (configuration not stated): -4.99%; `CN1CCN(C(c2cc3cc4c(cc3[nH]c2=O)OCCO4)c2nnnn2C2CCCC2)CC1` (configuration not stated): 4.65%; `Cc1cccn2c(CN(C)C3CCCc4ccccc43)c(C(=O)N3CCOCC3)nc12` (configuration not stated): -1.89%. In the case of `Cc1ccccc1-c1n[nH]c(=S)n1C`, the activation was 7.57%. With `O=C(CSCc1cccs1)N1CCCC1`, the activation is -3.94%.

Take `Cc1cc(C)c2nc(N3CCCC3)c(C#N)cc2c1`: the activation is 1.23%. Next, `O=C(COC(=O)c1ccncc1)c1ccccc1`: -2.8%; `Cc1cccc2cc(CN(Cc3cccs3)C(c3nnnn3C3CCCC3)C(C)C)c(=O)[nH]c12` (configuration not stated): 2.09%. Consider `O=C(C1CCCO1)N1CCN(C(=S)Nc2cccc(Cl)c2)CC1` (configuration not stated), for which the activation was -4.23%. On to `C/C(=N\Nc1ccc([N+](=O)[O-])cc1)c1ccc(-n2nncc2C(C)(C)C)cc1`, for which the activation was -9.74%. With `Cn1ccc(=NC=C(C#N)C#N)c2ccccc21`, the activation is -3.24%. `C=CCC(C(=O)c1ccccc1)[N+](C)(C)CC=C` (configuration not stated): the activation is 1.14%. For the compound `O=C1c2cccc(OCC(=O)N3N=C(c4cccs4)CC3c3ccc(F)cc3)c2CCN1Cc1ccccc1` (configuration not stated), the activation was 0.84%. On to `CC(=O)Nc1ccc(Nc2c([N+](=O)[O-])cc(S(C)(=O)=O)cc2[N+](=O)[O-])cc1`, for which the activation is 6.76%.

Turning to `CCCCOC(=O)c1ccc(NC(c2ccc(C)cc2)P(=O)(OC)OC)cc1` (configuration not stated), the activation was 7.71%. With `COc1cc(C2C(C(=O)c3ccc(C)o3)=C(O)C(=O)N2CCc2ccccc2)ccc1O` (configuration not stated) the figure was 0.21%; with `O=C(CSc1nc2c(cnn2-c2ccc(F)cc2)c(=O)[nH]1)N1CCCCCC1`, 5.39%; with `Cc1ccc(-c2cc(C(=O)NCc3cn(C)nc3C)c3cc(Br)ccc3n2)cc1`, 37% (active).

Take `C#CCOCCOCCOCCNc1nc(N2CCN(C(=O)C(Cc3ccc(O)cc3)n3cc(C(N)CC(C)C)nn3)CC2)nc(N2CCN(C(=O)C(Cc3ccc(O)cc3)n3cc(C(N)C(C)CC)nn3)CC2)n1` (configuration not stated): the activation is -8.91%.

As to `CCCOc1ccc(N/C=C/C(=O)C(C)(C)C)cc1`, the activation was -1.64%.

Consider `CCC(C)(C)NC(=O)c1cc([N+](=O)[O-])ccc1N1CCCCC1`, for which the activation was 0.23%. In the case of `CC1CCN(C(=S)NC2CC3CCC2C3)CC1` (configuration not stated), the activation was -1.7%. On to `COc1ccc(/C(O)=C2/C(=O)C(=O)N(c3nc(C)c(C)s3)C2c2ccco2)cc1` (configuration not stated), for which the activation was 22.7% (active). On to `CN(C)c1ccnc(Oc2ccc(F)cc2)c1C#N`, for which the activation was 7.04%.

Take `O=C(CSc1ncnc2c1nnn2Cc1ccc(F)cc1)NC1CCCC1`: the activation was 11.8%. On to `O=C(NNc1ccccc1Cl)C(O)(c1cccc(C(F)(F)F)c1)c1cccc(C(F)(F)F)c1`, for which the activation is 17.2%. As to `O=C(/C=C/c1ccc(Cl)cc1Cl)NCc1ccco1`, the activation is -0.42%.

As to `COc1ccc(OCc2n[nH]c(=S)n2N)cc1`, the activation is 4.69%.

In the case of `Cc1cccc(OCc2nnc(SCC(=O)N3CCN(C(=O)c4ccco4)CC3)n2C)c1C`, the activation was 4.26%. On to `COc1ccc(CC(=O)N2N=C(C)CC2(O)C(F)(F)F)cc1` (configuration not stated), for which the activation was 4.95%.

Consider `O=C(CSCc1ccc(Cl)cc1)N1CCCCC1`, for which the activation was 7.59%.
